PubChem BioAssay
Activity calls are given as the source filed them.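 Rule for the calls, unless noted: active = fluorescence slope after compound addition differing from the mean of all screened samples at 99.7% confidence, in either direction; inactive = the rest.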

How the values were obtained:
[1] = inhibitors of TNFa-induced NFkB p65 translocation, primary screen, imaging, HUVEC, MLSMR starter and 10KST1 sets (AID 438;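 active = inhibition above 20% together with a positive visual image hit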;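 note: compound added about 3h40 before a 20 min TNFalpha stimulation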;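 for inhibition: signal is the nuclear over cytoplasmic p65 intensity ratio per well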); details: HUVEC TNFa-induced p65 nuclear translocation; cell count: measured here: nuclei count (cytotoxicity indicator), at 2.08 µM; inhibition: at 2 µM, stronger effect = higher value, 0% TNFa-plus-vehicle, 100% no-TNFa wells
[2] = reduction of polyQ htt aggregates in cells – imaging, exon1htt(103Q)mCFP cells, high-content imaging, primary screen (AID 483;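 active = visual image review flags a hit and inhibition of aggregation exceeds 20%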;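 note: compound exposure lasted 3 days before fixation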;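 for nuclei count: percent of the per-plate median nuclei count of sample wells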); details: exon1htt(103Q)mCFP cell line, aggregate imaging, at 2 µM; inhibition of aggregation: stronger effect = higher value; nuclei count: measured here: cell count, toxicity
[3] = endothelial E-selectin expression blockers – imaging, HUVEC, immunofluorescence, MLSMR starter and 10KST1 sets, primary screen (AID 487;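 active = visually confirmed hit in the image check and inhibition above 20%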;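 for inhibition: signal is fraction of cell area covered by stained E-selectin grains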;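 for nuclei count: 100% = median nuclei count of all wells on the same plate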); details: HUVEC TNFalpha-induced E-selectin immunofluorescence imaging, at 2 µM; inhibition: stronger effect = higher value; nuclei count: measured here: cell number, toxicity
[4] = molecular target: Voltage-gated potassium channel subunit beta-2 (Rattus norvegicus) (UniProt P62483); assay: inhibitors of rat Kvbeta2 reductase activity – biochemical, NADPH fluorescence, primary screen (AID 622;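 active = fluorescence slope higher than the sample average by over 3 SD, cut at about -0.22 in these data, passing the limit was not always enough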;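 note: slope of raw intensity against log time taken from 70 to 1610 s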); details: recombinant KvBeta, 4-cyanobenzaldehyde reduction, at 10 µM, stronger effect = higher value
[5] = molecular target: Voltage-gated potassium channel subunit beta-2 (Rattus norvegicus) (UniProt P62483); assay: enhancers of rat Kvbeta2 NADPH turnover – biochemical, NADPH fluorescence, primary screen (AID 623;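 active = NADPH fluorescence slope more negative than the mean of all samples by about 3 SD, 99.7% confidence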;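 note: fluorescence intensity change per second fitted from 20 to 320 s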); details: Recombinant KvBeta, NADPH fluorescence decrease slope, 10 min; at 10 µM; stronger effect = lower value
[6] = molecular target: Alpha-2C adrenergic receptor (Homo sapiens) (UniProt P18825); assay: compounds altering alpha2C-coupled GIRK flux – cell-based, HEK293 alpha2C/GIRK1/2, thallium flux, primary screen (AID 624); details: thallium flux BTC fluorescence, at 10 µM, actives lie on both sides;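 note: slope of fluorescence ratio to pre-addition baseline per second over 15 to 24 s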
[7] = blockers of RIG-like receptor reporter activation – cell-based, Sendai virus stimulus, luciferase, 10K MLSCN set, TLR/RLR signaling modifier project, primary screen (AID 602276;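 active = inhibition at or above 50% at 10 µM; inactive = inhibition below 50%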;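 note: firefly luciferase from ISG56 promoter only with Renilla not read in this screen; 0% = Sendai virus plus DMSO and 100% = medium plus DMSO without virus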); details: HEK293 RL24 IRF3 luciferase reporter, at 10 µM, stronger effect = higher value
[8] = TLR3 IRF3 reporter activation blockers – cell-based, poly I:C stimulus, luciferase, 10K MLSCN set, primary screen (AID 602277;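 active = inhibition of the reporter signal at or above 50%; inactive = inhibition below 50%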); details: HEK293-TLR3 RL24 IRF3 luciferase reporter, at 10 µM, stronger effect = higher value

Sequence of Voltage-gated potassium channel subunit beta-2 (Rattus norvegicus) (P62483 whole entry, looked up): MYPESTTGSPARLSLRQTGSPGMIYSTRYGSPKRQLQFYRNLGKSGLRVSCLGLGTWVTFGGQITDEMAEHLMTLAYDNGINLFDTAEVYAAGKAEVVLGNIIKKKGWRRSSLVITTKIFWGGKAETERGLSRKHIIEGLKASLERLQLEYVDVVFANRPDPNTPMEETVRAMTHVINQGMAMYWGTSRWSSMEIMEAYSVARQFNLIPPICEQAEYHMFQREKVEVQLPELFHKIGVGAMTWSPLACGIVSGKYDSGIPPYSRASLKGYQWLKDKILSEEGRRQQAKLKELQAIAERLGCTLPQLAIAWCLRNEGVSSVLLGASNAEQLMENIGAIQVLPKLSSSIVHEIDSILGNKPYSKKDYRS
Sequence of Alpha-2C adrenergic receptor (Homo sapiens) (P18825 whole entry, looked up): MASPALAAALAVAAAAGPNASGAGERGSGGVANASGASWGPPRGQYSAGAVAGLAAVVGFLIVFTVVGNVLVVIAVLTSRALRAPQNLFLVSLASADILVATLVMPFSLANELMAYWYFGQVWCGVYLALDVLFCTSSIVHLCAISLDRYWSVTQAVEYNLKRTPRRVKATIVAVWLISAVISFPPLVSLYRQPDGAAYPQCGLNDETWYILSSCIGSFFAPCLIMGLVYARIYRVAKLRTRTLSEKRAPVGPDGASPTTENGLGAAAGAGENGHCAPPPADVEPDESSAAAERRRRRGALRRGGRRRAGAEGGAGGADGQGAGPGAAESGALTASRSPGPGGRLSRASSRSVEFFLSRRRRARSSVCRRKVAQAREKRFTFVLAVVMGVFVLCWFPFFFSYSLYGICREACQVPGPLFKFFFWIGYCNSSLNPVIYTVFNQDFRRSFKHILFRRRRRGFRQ

| Structure (SMILES) | cell count [1] | inhibition [1] | inhibition of aggregation [2] | nuclei count [2] [%] | inhibition [3] | nuclei count [3] [%] | fluorescence slope [4] | NADPH fluorescence slope [5] | slope [6] | inhibition [7] | inhibition [8] |
| --- | --- | --- | --- | --- | --- | --- | --- | --- | --- | --- | --- |
| CCOC(=O)CSc1nc2sc(C)c(C)c2c(=O)n1C | 259 | 12.5% (inactive) | 25.6% (inactive) | 76.8 | 8.8% (inactive) | 113 | -0.36 (inactive) | 1.9e-05 (inactive) | 0.00254 (inactive) | 11% (inactive) | 26% (inactive) |
| CCCCS(=O)(=O)NC1=NCN(C2CCN(Cc3ccccc3)CC2)CN1 | 378 | -2.1% (inactive) | 17.7% (inactive) | 97.1 | -23.1% (inactive) | 113 | -0.572 (inactive) | -9.6e-05 (inactive) | 0.00667 (inactive) | 4.05% (inactive) | 18.7% (inactive) |
| Cc1cc(C)n2c(SCCN3C(=O)c4ccccc4C3=O)nnc2n1 | 787 | -5.1% (inactive) | 12.4% (inactive) | 126 | -8.9% (inactive) | 107 | -0.572 (inactive) | -1.7e-05 (inactive) | 0.00697 (inactive) | 10.1% (inactive) | 24.4% (inactive) |
| CCCCCn1c(CN2CCN(C(=O)c3ccco3)CC2)nc2c1c(=O)n(C)c(=O)n2C | 726 | -14.6% (inactive) | -17.8% (inactive) | 103 | -13.1% (inactive) | 113 | -0.57 (inactive) | -5.2e-05 (inactive) | 0.00727 (inactive) | 1.47% (inactive) | 11.3% (inactive) |
| O=C(CCN1C(=O)COc2ccccc21)NCCN1CCN(c2cccc(Cl)c2)CC1 | 597 | -3.6% (inactive) | 0.2% (inactive) | 88.9 | -68.5% (inactive) | 112 | -0.602 (inactive) | -2.6e-06 (inactive) | 0.00502 (inactive) | 7.8% (inactive) | 7.33% (inactive) |
| CS(=O)(=O)C1=C(O)C(=O)N(c2ccccc2)C1c1ccccc1 (stereo not drawn) | 415 | -6% (inactive) | -10.4% (inactive) | 103 | -41.9% (inactive) | 132 | -0.439 (inactive) | 1.7e-05 (inactive) | 0.00632 (inactive) | -1.92% (inactive) | 26.4% (inactive) |
| O=C(NCc1ccccn1)c1cccs1 | 254 | 12.5% (inactive) | 2.9% (inactive) | 91.4 | -1.8% (inactive) | 95.7 | -0.479 (inactive) | -5.3e-05 (inactive) | 0.00519 (inactive) | -4.29% (inactive) | 5.52% (inactive) |
| O=C(CCN1CCc2ccccc2C1)Nc1ccc2c(c1)OCO2 | 413 | 2.9% (inactive) | 14.5% (inactive) | 96.1 | -84.4% (inactive) | 110 | -0.542 (inactive) | -1.3e-05 (inactive) | 0.00425 (inactive) | 6.95% (inactive) | 14.1% (inactive) |
| COC(=O)CSC1=C(C#N)C(c2ccc(F)cc2)CC(=O)N1 (stereo not drawn) | 591 | 2.5% (inactive) | -6.5% (inactive) | 91.8 | 0.6% (inactive) | 91 | -0.542 (inactive) | -3.8e-05 (inactive) | 0.00754 (inactive) | 10.2% (inactive) | 19.4% (inactive) |
| CCOC(=O)CSc1nnc(NCC(=O)OC(C)C)c(=O)[nH]1 | 634 | 7.2% (inactive) | 3.7% (inactive) | 100 | -81.4% (inactive) | 144 | -0.573 (inactive) | 3.9e-05 (inactive) | 0.00694 (inactive) | 9.31% (inactive) | 3.05% (inactive) |
| CCC1CCCCN1C(=O)Cn1c(C(=O)OC)cc2sc(Cl)cc21 (stereo not drawn) | 505 | -11.3% (inactive) | -19.4% (inactive) | 107 | 7.9% (inactive) | 94.4 | -0.388 (inactive) | -2e-05 (inactive) | 0.00448 (inactive) | 9.78% (inactive) | 34.6% (inactive) |
| Cc1cc(C)n2nc(S(=O)(=O)N(C)c3ccccc3)nc2n1 | 679 | -2.6% (inactive) | 16.2% (inactive) | 102 | -66.9% (inactive) | 114 | -0.568 (inactive) | -5.7e-05 (inactive) | 0.00717 (inactive) | 7.86% (inactive) | 34.2% (inactive) |
| CCOC(=O)/N=C(/NC(=O)Nc1ccc(C(=O)OCC)cc1)OC | 266 | -3.6% (inactive) | 17% (inactive) | 92.2 | 7.6% (inactive) | 108 | -0.583 (inactive) | -6e-05 (inactive) | 0.00625 (inactive) | 13.9% (inactive) | 23.9% (inactive) |
| COc1ccc(C(CNC(=O)c2ccc(OCC3CCCO3)cc2)N2CCOCC2)cc1 (stereo not drawn) | 666 | 0.6% (inactive) | -1.9% (inactive) | 86.2 | 7.9% (inactive) | 112 | -0.49 (inactive) | -4e-05 (inactive) | 0.00447 (inactive) | 15.9% (inactive) | 20.4% (inactive) |
| CCOc1ccc(NC(=O)CN(c2cc(C)cc(C)c2)S(=O)(=O)c2c(C)noc2C)cc1 | 785 | -1.1% (inactive) | 23.6% (inactive) | 99.2 | -14.8% (inactive) | 105 | -0.574 (inactive) | 1.1e-05 (inactive) | 0.0058 (inactive) | 13.8% (inactive) | -22.3% (inactive) |
| COC(=O)CCCCCc1ccc(C(C)=O)s1 | 350 | -6.3% (inactive) | 10.5% (inactive) | 101 | -65.9% (inactive) | 120 | -0.496 (inactive) | -3.1e-05 (inactive) | 0.00508 (inactive) | 16.6% (inactive) | 15.4% (inactive) |
| COc1ccc(-c2nnc(SCC(=O)Nc3sc4c(c3C#N)CCC4)n2CC2CCCO2)cc1 (stereo not drawn) | 846 | 4.6% (inactive) | 13.5% (inactive) | 103 | -171% (inactive) | 131 | -0.591 (inactive) | -5.3e-05 (inactive) | 0.00872 (inactive) | 7.87% (inactive) | 15.5% (inactive) |
| CCN1C(=O)C2(C(C#N)=C(N)Oc3n[nH]c(C(C)C)c32)c2ccccc21 (stereo not drawn) | 679 | -4.5% (inactive) | -20.7% (inactive) | 104 | 2.2% (inactive) | 97 | -0.485 (inactive) | -3.1e-05 (inactive) | 0.005 (inactive) | 20.9% (inactive) | 21.2% (inactive) |
| COc1ccc(-c2[nH]nc3c2C(c2ccncc2)C(C#N)=C(N)O3)cc1 (stereo not drawn) | 441 | 6% (inactive) | 2.5% (inactive) | 113 | -6.7% (inactive) | 100 | -0.31 (inactive) | -4.4e-05 (inactive) | 0.00483 (inactive) | 6.11% (inactive) | 99% (active) |
| O=C(c1ccco1)N1CCN(C(=O)c2sccc2-c2ccccc2)CC1 | 310 | 20.7% (inactive) | 7.1% (inactive) | 90 | -74.7% (inactive) | 115 | -0.581 (inactive) | 2.3e-06 (inactive) | 0.0052 (inactive) | -5.94% (inactive) | 4.34% (inactive) |
| CCOC(=O)c1[nH]c(C)c(C(=O)NC)c1C | 627 | -1.3% (inactive) | 0.2% (inactive) | 105 | -37.7% (inactive) | 103 | -0.563 (inactive) | -1.3e-05 (inactive) | 0.00529 (inactive) | 9.49% (inactive) | 27.6% (inactive) |
| COc1ccc2[nH]c(C)c(CCN3C(=O)OC(C)(C)C3(C)O)c2c1 (stereo not drawn) | 754 | -4% (inactive) | -15.3% (inactive) | 97.3 | -2.5% (inactive) | 111 | -0.561 (inactive) | -4.3e-05 (inactive) | 0.00701 (inactive) | 6.33% (inactive) | 23.6% (inactive) |
| O=C(c1ccncc1)N1CCN(C(=O)c2cccs2)CC1 | 454 | -3.3% (inactive) | 1.6% (inactive) | 110 | 0.5% (inactive) | 106 | -0.459 (inactive) | -3e-05 (inactive) | 0.00631 (inactive) | 12.1% (inactive) | 14.2% (inactive) |
| COc1cccc2cc(C(=O)N3CCN(c4ccc(C)cc4C)CC3)c(=O)oc12 | 800 | -3.4% (inactive) | -43.1% (inactive) | 116 | -30.2% (inactive) | 110 | -0.565 (inactive) | -1.5e-05 (inactive) | 0.00579 (inactive) | -9.04% (inactive) | 5.89% (inactive) |
| Cc1ccc(Cn2c(NCCc3ccccc3)nc3c2c(=O)n(C)c(=O)n3C)cc1 | 368 | 6.8% (inactive) | 6.1% (inactive) | 98.7 | -203% (inactive) | 108 | -0.597 (inactive) | -6.3e-06 (inactive) | 0.00517 (inactive) | 34.6% (inactive) | 29.6% (inactive) |
| Cc1c(C#N)c2ccccc2n1CC(=O)N1CCc2ccccc2C1 | 583 | 6% (inactive) | 8.7% (inactive) | 95.3 | 11.5% (inactive) | 114 | -0.581 (inactive) | -4.4e-05 (inactive) | 0.00747 (inactive) | -9.66% (inactive) | 21.9% (inactive) |
| CC(C)CN(CC(C)C)C(=O)CS(=O)(=O)Cc1ccccc1 | 334 | -1.2% (inactive) | -5.8% (inactive) | 98.4 | -51.3% (inactive) | 116 | -0.492 (inactive) | -6.4e-05 (inactive) | 0.00578 (inactive) | 6.49% (inactive) | 16.4% (inactive) |
| COC(=O)c1ccc(-c2ccco2)n1Cc1nc(-c2ccc(OC)c(OC)c2)oc1C | 470 | -0.5% (inactive) | 19% (inactive) | 113 | -28% (inactive) | 93.4 | -0.308 (inactive) | -4.8e-05 (inactive) | 0.00465 (inactive) | 12.2% (inactive) | -0.464% (inactive) |
